Measured values taken from ChEMBL document CHEMBL3433997, “St. Jude Leishmania screening dataset” (2016).

What was measured:
Format in all cases: functional
[1] = molecular target: Solute carrier family 2, facilitated glucose transporter member 1 (Homo sapiens) (UniProt P11166); experiment: ST_JUDE_LEISH: Cytotoxicity at 2uM final concentration against transgenic Leishmania Mexicana promastigotes LmGLUT1 that are glucose transport deficient and complemented with the human glucose transporter GLUT1. Activity is measured by DNA content using SYBR green in vitro
[2] = molecular target: Hexose transporter 1 (Plasmodium falciparum) (UniProt O97467); experiment: ST_JUDE_LEISH: Cytotoxicity at 2uM final concentration against transgenic Leishmania Mexicana promastigotes LmPfHT that are glucose transport deficient and complemented with the Plasmodium falciparum hexose transporter. Activity is measured by DNA content using SYBR green in vitro
[3] = molecular target: Glucose transporter (Leishmania mexicana) (UniProt O61059); experiment: ST_JUDE_LEISH: Cytotoxicity at 2uM final concentration against transgenic Leishmania Mexicana promastigotes LmGT2 that are glucose transport deficient and complemented with the L. Mexicana glucose transporter 2. Activity is measured by DNA content using SYBR green in vitro

Chain of Solute carrier family 2, facilitated glucose transporter member 1 (Homo sapiens) (P11166 whole entry): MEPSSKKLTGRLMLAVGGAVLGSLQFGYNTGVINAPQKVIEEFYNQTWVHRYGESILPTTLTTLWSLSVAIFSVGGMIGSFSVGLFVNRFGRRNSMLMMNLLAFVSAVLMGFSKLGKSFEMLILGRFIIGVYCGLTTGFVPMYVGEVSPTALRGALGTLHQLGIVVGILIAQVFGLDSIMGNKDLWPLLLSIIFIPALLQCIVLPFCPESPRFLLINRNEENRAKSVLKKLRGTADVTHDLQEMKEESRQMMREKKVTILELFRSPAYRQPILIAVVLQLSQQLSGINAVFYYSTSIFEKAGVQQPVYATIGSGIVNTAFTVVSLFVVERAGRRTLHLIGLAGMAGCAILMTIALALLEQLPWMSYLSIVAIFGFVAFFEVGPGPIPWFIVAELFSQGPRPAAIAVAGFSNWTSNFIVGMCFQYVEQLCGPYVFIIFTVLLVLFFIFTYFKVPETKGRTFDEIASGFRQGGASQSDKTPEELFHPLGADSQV

Compound | inhibition [1] [%] | inhibition [2] [%] | inhibition [3] [%]
CCc1c(C)nc(-n2nc(C)cc2NC(=O)CCc2ccccc2)[nH]c1=O | 0.86 | 2.79 | 2.86
Cc1ccc2[nH]c(-c3ccc(C=CC(=O)NCc4ccc(Cl)c(Cl)c4)cc3)nc2c1 | 10.3 | 9.48 | 4.93
Cc1cccc2nc(-c3ccc(-c4cccc(NC(=O)CCc5c[nH]cn5)c4)s3)[nH]c12 | 3.85 | 2.05 | 1.67
CCOC(=O)c1c(CNc2ccncc2)n(C)c2cc(Br)c(OC(C)=O)cc12 | -0.11 | 2.99 | 1.88
COc1cccc(NC(=O)c2nc(N3CCN(c4ccncc4)CC3)ccc2Cl)c1 | -1.23 | 1.65 | 0.29
COc1cccc(CNC(=O)c2cnc(N3CCN(c4ccncc4)CC3)c(Cl)c2)c1 | 18 | 23.8 | 10.9
CC(C)C1C(O)=C(c2ccc3ccccc3c2)C(=O)N1CC1CCCCC1 (stereo not given) | 1.23 | 1.04 | -8.52
Cc1ccc(CN2CCN(CC(O)COc3ccc4c(c3)CCC4)CC2)cc1 (stereo not given) | -0.73 | 0.88 | -0.29
N#Cc1ccc(N[C@@H](CC2CCCCC2)C(=O)N[C@@H]2CCCc3ccccc32)c2ccccc12 | 0.46 | 1.88 | 0.82
COc1cc(Nc2nccc(-c3c(-c4cccc(NC(=O)c5c(F)cccc5F)c4)nn4ncccc34)n2)cc(OC)c1OC | 12.1 | 16.6 | 6.39
O=C(c1cccs1)N(Cc1cccc(-c2ccc(CNCCc3ccccc3)cc2)c1)C1CCN(Cc2ccccc2)CC1 | 9.9 | 7.55 | 9.34
COc1cccc(-c2cc(C(=O)NC3CCC(N4CCC(c5ccccc5C)CC4)CC3)[nH]n2)c1 (stereo not given) | 6.55 | 14.6 | 5.13
CC(=O)c1ccc(-c2ccc(C(=O)NCCCCN3CCC(c4ccc5c(c4OCC(N)=O)CCCC5)CC3)cc2)s1 | 1.36 | 0.76 | 1.72
FC(F)(F)c1ccc(COc2cc(Cl)ccc2Cn2ccnc2)cc1 | 14 | 9.99 | 7.28
Cc1ccccc1C(=O)Nc1cccc(-c2nc3ncccn3c2C)c1 | 3.33 | 3.11 | 1.25
Cn1nc(-c2ccc(CN[C@@H]3CCc4ccc(O)cc43)cc2)c2cnc(NCCCN3CCCC3)nc21 | 1.97 | 0.42 | 1.31
O=C(NCCN1CCN(S(=O)(=O)c2ccc(OC3CCNCC3)c(Br)c2)CC1)c1ccc(Cl)c(Cl)c1 | 3.33 | 3.46 | 4.49
CC1CN(c2cnn(C/C=C/c3ccc(NC(=O)c4ccc(Cl)cc4)cc3)c(=O)c2Cl)CC(C)N1 (stereo not given) | -0.22 | -0.3 | -1.49
COc1ccc2ncc(F)c(CCN3CC[C@H](NC(=O)c4ccc5c(n4)NC(=O)CS5)[C@H](O)C3)c2n1 | 10.7 | 9.73 | 1.48
CCCCc1cc(NCC)nc(Nc2ccc(OC)cc2)n1 | 20.3 | 10.1 | 5.43
COc1ccc2ncc(Cl)c(NCC3(O)CCC(NCc4ccc5c(n4)NC(=O)CS5)CC3)c2n1 (stereo not given) | 4.63 | 3.3 | 1.82
CC[C@H]1CN2CCc3cc(OC)c(OC)cc3[C@@H]2C[C@@H]1CC1=NCCc2c1[nH]c1ccc(OCc3ccccc3)cc21 | 0.63 | 0.59 | 2.89
CN1CCC(C(=O)Nc2ccc(-c3cccc(-c4nc5cc(F)ccc5[nH]4)c3)cc2)CC1 | 8.95 | 9.27 | 8.51
CC(C)CNCc1ccc(-c2ccc(CN(CCCN3CCN(C)CC3)C(=O)/C=C/c3ccccc3)cc2)cc1 | 8.73 | 6.1 | 3.32

Compound | inhibition [1] [%] | inhibition [2] [%] | inhibition [3] [%]
CC(=O)Nc1ccc(C(=O)Nc2cccc(-c3ccc(-c4nc5ccccc5[nH]4)s3)c2)cn1 | 4.38 | 1.07 | 5.88
COc1cc(NCC(O)CNc2cc(Cl)nc3ccccc23)nc2ccccc12 (stereo not given) | 8.65 | 8.28 | 7
O=C(Nc1ccccc1)N(Cc1ccc(-c2cccc(CNC3CCCC3)c2)cc1)C1CCN(Cc2ccccc2)CC1 | 0.97 | 1.4 | 1.42
CCOc1c(Br)cc(C)cc1CNCCCNc1nc2ccccc2[nH]1 | 1.35 | -0.49 | 1.33
O=C(Nc1ccc(Cn2ncc(N3CCCNCC3)c(Cl)c2=O)cc1)Nc1cccc(SC(F)(F)F)c1 | 0.84 | 1.25 | 0.05
CCCc1nc2c(N3CC(NC(=O)/C=C/c4ccccc4)C3)cccc2n1C1CC1 | 9 | 7.28 | 8.19
CS(=O)(=O)Cc1ccc(Nc2nccc(N3CCCc4cc(NC(=O)Nc5cccc(C(F)(F)F)c5)ccc43)n2)cc1 | 9.54 | 15.9 | 2.08
O=C(Nc1ccc(N2CCCN(Cc3cccc(F)c3)CC2)cc1)c1ccccc1 | 0.26 | -0.73 | -0.78
CN(C)CCOc1ccc(/C(=C(/CCCn2ccnc2)c2ccccc2)c2ccc(O)cc2)cc1 | 4.25 | 6.01 | 5.69
CCCN1CCC2(CC1)NC(C(=O)NCCC(C)C)Cc1c2[nH]c2cc(Cl)ccc12 (stereo not given) | 6.25 | 6.94 | 2.82
O=C(/C=C/c1ccc(Cl)c(Cl)c1)NCCCCCCN1CCN(C(=O)Nc2ccc(Cl)c(Cl)c2)CC1 | 2.42 | 2.46 | 4.14
COc1cc2nc(NCCc3ccccc3)nc(NCc3ccc(C#N)cc3)c2cc1OC | 3.59 | 6.39 | 2.83
Cc1ccc(O)cc1Nc1ccnc2cc(-c3ccccc3)ccc12 | 7.87 | 8.41 | 7.72
CCCOc1ccc(C(=O)Nc2nonc2-c2ccc(OC)c(OC)c2)cc1 | 8.69 | 7.86 | 5.89
O=C(Nc1ccc(-c2ccccc2)cc1)Nc1cccc(Cn2nc(Cl)c(N3CCCNCC3)cc2=O)c1 | 3.71 | 0.49 | 0.24
O=C(Nc1ccc(N2CCNCC2)nc1)c1oc(-c2ccccc2)nc1C(F)(F)F | 2.9 | 3.6 | 0.32
CON=C1CCC(Cn2ccnc2)(c2ccc(Cl)cc2Cl)CC1 (stereo not given) | 7.4 | 2.3 | 4.22
O=C(Cn1c(CCc2cccc(F)c2F)cc(=O)c2ccccc21)N(CCN1CCCC1)Cc1ccc(-c2ccc(C(F)(F)F)cc2)cc1 | 1.56 | 2.33 | 2.03
Cc1cc(-c2nc3ccc(C(=O)NCc4ccccc4)cc3n2C2CCN(C(=O)c3ccc(-c4ccccc4)cc3)CC2)ccn1 | 1.02 | -0.07 | 1.94
COc1cccc(OCC2CCCN(CCCCNC(=O)c3ccc(NC(=O)c4ccc(Cl)cc4)cc3)C2)c1 (stereo not given) | -2.42 | 1.68 | -1.92
CCN(CC)c1ccc(NC(=S)NC2CCN(CCCCCNC(=O)/C=C/c3ccc(Cl)c(Cl)c3)CC2)cc1 | 5.28 | 6.72 | 6.22
COc1ccc(OCCON)cc1 | 7.35 | 10.4 | 8.87
COc1ccc(-c2cn3c(C(=O)Nc4ccccc4Cl)c(-c4ccccc4)c4c3n2CCCC4)cc1 | 0.33 | 0.92 | -0.58
CC(c1cccc(S(=O)(=O)NCc2ccc(Cl)cc2Cl)c1)N1CCC(N2CCCCC2)CC1 (stereo not given) | 8.44 | 4.33 | 3.71

Compound | inhibition [1] [%] | inhibition [2] [%] | inhibition [3] [%]
CCOC(=O)c1ccc(NC(=O)Nc2cccc(-c3ccc(-c4nc5cc(C(F)(F)F)ccc5[nH]4)cc3)c2)cc1 | -0.08 | 1.53 | 0.3
CSc1ccc2ccccc2c1CCNCCCCNCCc1c(SC)ccc2ccccc12 | 68.9 | 96.1 | 81.6
CCCCCNc1nc2nc(N)nc(N)c2nc1-c1ccccc1 | 7.52 | 9.23 | 0.23
OCCc1ccc(Nc2nccc(-c3nnc4ccccn34)n2)cc1 | 6.85 | 6.22 | 6.32
O=C(Nc1ccc(C(F)(F)F)cc1)c1ccc(NCCCN2CCCCCC2)c([N+](=O)[O-])c1 | 5.54 | 6.55 | 6.28
CCN(CC)CCCNCc1ccc(-c2ccc(C(F)(F)F)cc2)cc1 | 5.63 | 2.78 | -0.45
Cc1cccc2nc(-c3ccc(-c4ccc(C(=O)NCCc5cn(C)cn5)cc4)s3)[nH]c12 | 4.34 | 5.34 | 2.6
O=C(c1cc(-c2ccco2)n[nH]1)N1CCN(S(=O)(=O)c2ccc(Br)cc2)CC1 | 10.8 | 10.2 | 7.48
N=C(N)NCCCN(Cc1ccccc1)c1ccccc1 | 3.87 | 2.61 | 1.89
CN1CCN(CCCN(Cc2ccc(-c3ccc(CNCc4ccc5c(c4)OCO5)cc3)cc2)C(=O)CCC2CCCC2)CC1 | 4.67 | 7.78 | 1.18
COc1ccc(-c2nnc(Sc3ccc(C#N)c([N+](=O)[O-])c3)n2CCC(C)C)cc1 | 5.19 | 5.04 | -0.81
Cc1cccn2c(=O)c3cc(C(=O)NC(C)c4ccccc4)c(=N)n(CCc4ccccc4)c3nc12 (stereo not given) | 12.2 | 16.8 | 11.9
CN(Cc1ccc(NC(=O)NC2CCN(C(=O)/C=C/c3ccc(Cl)c(Cl)c3)CC2)cc1)C1CCOCC1 | 1.63 | -3.08 | 3.44
CS(=O)(=O)NCCCNCc1ccc(-c2ccc(-c3nc4cc(F)ccc4[nH]3)cc2)cc1 | 7.49 | 4.28 | 4.63
CC(C)(C)c1ccc2[nH]c(-c3ccc(C(=O)NCCCc4ccccc4)cc3)nc2c1 | 2.42 | 2.97 | -0.47
O=C(Nc1cccc(C(F)(F)F)c1)N1CCOC(CCN2CCC3(CCc4ccccc43)CC2)(c2ccc(Cl)c(Cl)c2)C1 (stereo not given) | 5.08 | 4.51 | 2.55
Fc1ccc2[nH]c(-c3cccc(-c4ccc(CN5CCN(c6cnccn6)CC5)cc4)c3)nc2c1 | 14.3 | 12.5 | 8.14
CN(CCCCCN1CCC(NC(=O)Nc2ccc(Oc3ccccc3)cc2)C1)C(=O)/C=C/c1ccc(Cl)c(Cl)c1 (stereo not given) | 0 | 6.7 | -1.12
CC(C)(CN)c1cc(-c2ccc(Cl)c(O)c2)c(-c2ccncc2)o1 | 0.01 | 3.22 | 1.62
Cc1cc(N2CCN(CC3CCCCC3)CC2)nc(Nc2ccc(Br)cc2)n1 | 1.47 | 3.17 | 0.54
Oc1ccc(CCNc2nc(N/N=C/C=C/c3ccc(Cl)cc3)nc(N3CCNCC3)n2)cc1 | 0.83 | 1.74 | 0.91
Cc1cc(NC(=O)NCCN2CCC(NS(=O)(=O)c3ccc(C(F)(F)F)cc3)C2)c2ccccc2n1 (stereo not given) | 11.8 | 11.8 | 7.4
